SUMO Mot1 rescue – inhibitors of SUMOylation pathway: yeast Mot1-301 growth rescue; S. cerevisiae Mot1-301 growth rescue, ATP luminescence, 38.5C; percent above DMSO median, 100 means doubled; growth rescue, % at 18.8 µM; 320,000 compounds, 1% hits; AID 2716;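 active means every valid replicate shows activation above 250% relative to neutral control wells; inactive means the rest, any valid replicate at or below 250%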;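 further: OY570 slx delta 5 strain wells were the positive control but not used for scaling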
sPLA2-III inh – Inhibits HGIII-sPLA2 liposome hydrolysis, primary screen | 370,000 compounds, 0.56% hits | QFRET BODIPY PC-A2 liposome hydrolysis, fluorescence | inhibition, % at 12.2 µM | AID 743126 | Q9NZ20;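 active means inhibition above mean plus 3 SD of compounds lying within the high and low control bounds, cut at about 19% in these data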;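 further: 0% = median of test compound wells and 100% = no enzyme DMSO wells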
Target sequence (Q9NZ20 whole entry, looked up): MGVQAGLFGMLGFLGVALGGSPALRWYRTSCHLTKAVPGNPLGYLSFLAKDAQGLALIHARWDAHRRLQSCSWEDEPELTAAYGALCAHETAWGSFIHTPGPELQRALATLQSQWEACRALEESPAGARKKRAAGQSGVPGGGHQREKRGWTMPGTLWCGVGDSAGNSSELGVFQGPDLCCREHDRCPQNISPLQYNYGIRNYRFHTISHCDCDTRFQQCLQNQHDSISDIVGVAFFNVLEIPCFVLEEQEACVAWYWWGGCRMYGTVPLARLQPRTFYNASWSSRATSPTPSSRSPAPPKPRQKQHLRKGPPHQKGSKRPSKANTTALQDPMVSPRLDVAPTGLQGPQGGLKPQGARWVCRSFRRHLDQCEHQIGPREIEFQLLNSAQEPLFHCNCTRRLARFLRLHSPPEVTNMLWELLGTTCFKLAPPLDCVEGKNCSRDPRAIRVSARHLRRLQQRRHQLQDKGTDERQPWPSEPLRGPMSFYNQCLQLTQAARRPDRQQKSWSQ
SKN-1 inh – blocks SKN-1 activity in C. elegans; C. elegans VP596 Pgst-4::GFP/RFP ratio, acrylamide-induced, 24 h; inhibition, % at 21.8 µM; 360,000 compounds, 0.49% hits; AID 624304;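 active means interference check ratio from 0.5 to 1.5 plus GFP to RFP signal ratio inhibition reaching or exceeding a fixed threshold, cut at about 30% in these data, passing the limit was not always enough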
Efflux pump inh – blocks antifungal efflux pumps in multiplex yeast assay | S. cerevisiae Candida pump triplex, Nile Red efflux | 330,000 compounds, 0.44% hits | inhibition, % at 10 µM;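 active means plate passing quality check with inhibition over a set limit, or well fluorescence over plate mean plus 4 SD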;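 further: Nile Red retained in pooled yeast measured as flow cytometry median fluorescence; 0% = buffer negative control and 100% = Enniatin B positive control; higher means more Nile Red kept so more efflux inhibition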
Cmpd fluor yeast – compound fluorescence in yeast efflux pump counter-screen | S. cerevisiae AD/pABC3, flow cytometry | AID 588517 | fluorescence ratio to DMSO, % at 10 µM | 1,700 compounds, 4% hits | shares compounds with Efflux pump inh;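 active means fluorescence ratio to DMSO above its plate's cutoff, the plate mean ratio plus 5 SD, cut at about 210% in these data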;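 further: unstained yeast with no Nile Red so the signal is compound autofluorescence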
CaMdr1 efflux inh – Candida Mdr1 efflux pump inhibition; S. cerevisiae AD/CaMDR1, Nile Red efflux, flow cytometry; AID 588518; inhibition, % at 10 µM; 1,700 compounds, 1% hits; shares compounds with Efflux pump inh; in the data active means inhibition above about 26%;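 further: 0% = DMSO vehicle and 100% = reference inhibitor; higher means more Nile Red retained so more efflux inhibition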
CaCdr2 efflux inh – blocks the Candida albicans Cdr2 efflux pump in yeast; shares compounds with Efflux pump inh; S. cerevisiae AD/CaCDR2, Nile Red retention, flow cytometry; Nile Red retention ratio vs DMSO, % at 10 µM; 1,700 compounds, 4% hits; in the data active means Nile Red retention ratio vs DMSO above about 190%;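 further: higher ratio means more blocking of Cdr2 efflux of the dye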
Cdr1 pump inh – inhibitors of Candida albicans Cdr1 efflux pump; shares compounds with Efflux pump inh; S. cerevisiae AD/CaCDR1, Nile Red efflux, flow cytometry; inhibition, % at 10 µM; 1,700 compounds, 1% hits; AID 588522;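 active means inhibition above the screen-wide mean plus twice its standard deviation, cut at about 32% in these data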
The depositor's hits bear a star; i = inactive; x = not tested or not shown; + = active, no number. An excerpt weighted towards active compounds, which were near 2.2% of everything screened.

SMILES	SUMO Mot1 rescue	sPLA2-III inh	SKN-1 inh	Efflux pump inh	Cmpd fluor yeast	CaMdr1 efflux inh	CaCdr2 efflux inh	Cdr1 pump inh
COc1ccc(C2N=C(Nc3ccc(C)cc3)Nc3nc(C)cc(=O)n32)cc1 (configuration not stated)	13	0	6	0.4*	99	0	97	0
CC(=O)Oc1ccc(C)cc1-n1nc2ccccc2n1	-3	-3	20	0	x	x	x	x
Cc1ccc(C)c(C(=O)COC(=O)c2ccc(C)c(S(=O)(=O)N3CCOCC3)c2)c1	25	-11	2	1.1*	87	0	95	0
Cc1cc(C)c(NC(=O)CN2CCC(NC(=O)NC3CCCCC3)CC2)c(C)c1	-8	x	x	0	x	x	x	x
COC(=O)C1=C(C)OC(N)=C(C#N)C1c1ccco1 (configuration not stated)	110	-1	-10	0	x	x	x	x
CCOC(=O)c1ccc(NC(=O)c2nc[nH]c2C(=O)N(C)CCO)cc1	x	2	13	x	x	x	x	x
CC(=O)Nc1ccc(Oc2ccc([N+](=O)[O-])cc2Cl)cc1	-13	-6	0	0	x	x	x	x
Cc1ccc(Cn2nnc3c(=O)[nH]c(C4CCN(S(=O)(=O)c5ccc(C)cc5)CC4)nc32)cc1	32	-70	-6	0	100	0	112	1
C[C@H]1CN([C@@H](C)CO)C(=O)c2cccc(NC(=O)Nc3ccc(C(F)(F)F)cc3)c2O[C@@H]1CN(C)C(=O)Nc1ccc(F)cc1	13	-27	6	0	110	0	97	0
OC(COCc1ccc(Cl)cc1)CN1CCCCC1 (configuration not stated)	19	16	1	1.1*	79	0	87	0
Cc1onc(-c2ccccc2)c1C(=O)NC(=S)NNC(=O)c1ccncc1	4	19	1	0	x	x	x	x
c1ccc(Cc2ccc(OCCCNC3CCCC3)cc2)cc1	2	x	x	0	x	x	x	x
N#C/C(=C/c1ccc(-c2ccc(S(N)(=O)=O)cc2)o1)c1nc2ccccc2s1	11	7	16	2.6*	99	1	150	0
Cc1cc(C)cc(CC(=O)N2CCC2(C)C(=O)NS(=O)(=O)Cc2ccccc2)c1 (configuration not stated)	x	-1	12	x	x	x	x	x
O=c1oc2ccccc2c2c1C(c1ccc(Cl)cc1)Nc1ccc3ccccc3c1-2 (configuration not stated)	-22	0	12	1.0*	103	0	114	0
COc1ccc2[nH]cc(/C=C/c3cc[n+](C)cc3)c2c1	8	-4	-2	2	419*	6	136	3
COc1ccc(CNC(=O)[C@@H](Cc2ccccc2)NC(=O)[C@H]2O[C@@H](n3cnc4c(=O)[nH]c(N)nc43)[C@H](O)[C@@H]2O)cc1	x	-4	x	x	x	x	x	x
Cc1cccc(C)c1C(O)c1ncc(-c2cccc(C(F)(F)F)c2)[nH]1 (configuration not stated)	x	-10	7	x	x	x	x	x
COC(=O)[C@]12C[C@H](CC(=O)NCC34CC5CC(CC(C5)C3)C4)C(=O)N(Cc3ccc4c(c3)OCO4)C1=C[C@H](C(C)C)O[C@@H]2C1CC1	x	-10	x	x	x	x	x	x
O=C(COc1ccc(S(=O)(=O)N2CCCC2)cc1Cl)NCc1cccnc1	-6	0	-10	0	x	x	x	x
CCOC(=O)c1c(NC(=O)COC(=O)c2ccncc2)sc(C)c1C	138	5	2	0.5*	95	0	101	0
CCN1C(c2ccccc2)=C(c2ccccc2)S/C1=C/C=C1\SC(=S)N(C)C1=O	x	-2	55	x	x	x	x	x
Cc1ccc(CNS(=O)(=O)c2ccc3c(c2)CCN3C(=O)C2CCC2)cc1	142	2	3	0	102	0	99	0
CC(=O)Nc1ccc(C(=O)Nc2nc(-c3ccccn3)cs2)cc1	-12	-4	-7	0	x	x	x	x
CN1CCN(NC(=O)Nc2ccc([N+](=O)[O-])cc2)CC1	-18	0	-13	0	x	x	x	x
SMILES	SUMO Mot1 rescue	sPLA2-III inh	SKN-1 inh	Efflux pump inh	Cmpd fluor yeast	CaMdr1 efflux inh	CaCdr2 efflux inh	Cdr1 pump inh
Cc1cccc(NC(=O)c2cc3c(=O)n4ccccc4nc3n(CC(C)C)c2=N)c1	-17	8	-2	0	x	x	x	x
COCc1cc(N2CCN(C(=O)OC(C)(C)C)C[C@@H]2C)ccc1N1CCN(Cc2ccccc2)[C@@H](C)C1	x	6	x	x	x	x	x	x
C=CCN1C(=O)[C@H](CC(=O)N2CCCC2)[C@@]2(C(=O)OCC)CCCC=C12	x	3	x	x	x	x	x	x
NS(=O)(=O)c1ccc(NC(=S)N2CCN(c3ccccc3)CC2)cc1	10	8	2	3.6*	104	0	99	0
Oc1[nH]c2ccccc2c1/C=N/N1CCCCC1	393	6	3	6.7*	102	0	98	0
O=C(NNC(=S)NCc1ccccc1)c1ccc(Br)cc1	-9	3	7	0	x	x	x	x
Cc1cc(C(F)(F)F)cc(NNC(=O)NC(=O)c2ccc(Cl)cc2)n1	-10	4	-3	1.3*	102	0	106	0
CC(C)N(C)CCOC(=O)c1ccccc1Br	10	-8	10	13*	131	2	163	2
CC1(C)CC(O)CC(C)(C)N1CC(O)COCc1ccccc1 (configuration not stated)	287	-1	19	0	x	x	x	x
COC(=O)C(Cc1ccccc1)NC(=O)CCNC(=O)c1ccco1 (configuration not stated)	5	0	2	0.8*	91	0	85	0
COC(=O)[C@]12C[C@H](CC(=O)N3CCN(C(=O)C4CC4)CC3)C(=O)N(Cc3ccccc3)C1=C[C@H](C(C)C)O[C@@H]2C1CC1	x	7	x	x	x	x	x	x
O=C(CSc1nnc(CNc2ccc(F)cc2)n1Cc1ccco1)N1CCOCC1	-16	1	0	0	x	x	x	x
S=C(NCc1ccco1)N/N=C/c1ccncc1	2	3	-12	0	x	x	x	x
COc1ccc(C(=O)NCc2ccc3c(c2)OCO3)cc1S(=O)(=O)N(C)Cc1ccccc1	13	-13	5	7.6*	99	0	99	0
CN(Cc1cnn(-c2ccc(F)cc2)c1)C(=O)[C@H]1O[C@@H](n2cnc3c(N)ncnc32)[C@H](O)[C@@H]1O	x	3	-6	x	x	x	x	x
CC(C)C(=O)N1CCC2(CC1)Oc1ccc(F)cc1C(=O)C21CC(c2ccc(Cl)cc2)=NO1 (configuration not stated)	-14	-13	6	36*	99	2	114	0
CCOc1ccc(C2Nc3ccc4ccccc4c3-c3c2c(=O)oc2ccccc32)cc1 (configuration not stated)	-10	-1	13	0.6*	118	0	107	1
